Screening data (PubChem)
Rows were chosen to be rich in hits. Some 19% of all compounds tested hit in one or more screens of this group.
TDP1 cell noCPT: qHTS for Inhibitors of human tyrosyl-DNA phosphodiesterase 1 (TDP1): qHTS in cells in absence of CPT. DT40 Tdp1-/- hTDP1 cells, no CPT, ATP luminescence, 48 h. Potency, µM (doses to about 46.2 µM), for the others: top-dose activity change, negative = growth inhibition, hits mostly inhibitors. 420,000 tested, 15% active; note: potency is the fitted concentration of half-maximal effect; nearly all actives have a fitted effect of over 55% in size
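Cells were dispensed at 400 per well, compounds added by pin tool, plates incubated ≥48 hr at 37 °C, then CellTiter-Glo added for 30 min at room temperature before luminescence reading. Line: DT40 Tdp1-/- complemented with hTDP1; camptothecin omitted.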
IL-1B inflam inh: qHTS for Inhibitors of Inflammasome Signaling: IL-1-beta AlphaLISA Primary Screen; activity change, % at 57.5 µM; 360,000 tested, 4.7% active; AID 743279, 2014; THP-1 LPS/ATP IL-1B secretion, AlphaLISA, 16 h; hits give low values; in the data active = activity change below about -50%; inconclusive = mostly about -30% to -49%
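THP-1 cells pretreated 1 hr with compounds (up to 57.5 uM final), then stimulated with LPS (250 ng/mL final) plus ATP (1.25 mM final); secreted IL-1B measured by AlphaLISA after 16 hr, decreased signal indicating inhibition.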
TDP1 cell CPT: qHTS for Inhibitors of human tyrosyl-DNA phosphodiesterase 1 (TDP1): qHTS in cells in presence of CPT | chicken DT40 Tdp1-/-;hTDP1 cells + 20 nM CPT, ATP luminescence, 48 h | Potency, µM (doses to about 46.2 µM), for inactives: at the top dose activity change, negative = growth inhibition, hits mostly inhibitors | 420,000 tested, 12% active | AID 686979, 2013; note: potency is the fitted concentration of half-maximal effect; nearly all actives have a fitted effect of over 55% in size
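Cell growth measured by CellTiter-Glo luminescence after a minimum 48 h, 37 C compound exposure with 20 nM CPT in Tdp1-knockout DT40 cells stably expressing hTDP1, seeded 400/well; qHTS titration format.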
HT1080 IDH1KD tx: qHTS for induction of synthetic lethality in tumor cells producing 2HG: qHTS for the HT-1080-IDH1KD cell line; Potency, µM (titrated, usually from 46.1 µM), for inactives: at the top dose activity, negative = toxicity, most hits filed as cytotoxic; 360,000 tested, 2% active; HT-1080 IDH1 knockdown viability, ATP luminescence, 48 h; AID 686971, 2013;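 note: potency is the fitted concentration of half-maximal effect; 0% = DMSO wells and -100% = cell-free medium wells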
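% activity derives from luminescence (CellTiter-Glo), normalised to DMSO and no-cell wells. HT-1080-IDH1KD cells, 750/well, had 48 h compound exposure at 37 °C.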
HT1080NT lethal: qHTS for induction of synthetic lethality in tumor cells producing 2HG: qHTS for the HT-1080-NT fibrosarcoma cell line. AID 686970, 2013. 360,000 tested, 1.6% active. Potency, µM (highest dose often 46.1 µM), for the others: top-dose activity, negative = less viability, actives largely listed as cytotoxic. HT-1080-NT fibrosarcoma viability, CellTiter-Glo ATP luminescence, 48 h;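 note: NT is the 2HG producing partner of a matched IDH1 knockdown line; potency is the fitted concentration of half-maximal effect; 0% = DMSO-treated cells and -100% = media-only wells without cells; nearly all actives have a fitted effect of over 55% in size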
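Viability of the 2HG-overproducing fibrosarcoma line after 48 hours of compound exposure at 37 degrees C was determined by luminescence with CellTiter-Glo, and concentration-effect curves were then fitted and categorized.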
* hit, by the source's call; ? = inconclusive; nt = not tested or not shown; [ ] = remark or other dose. Unless noted, calls come from the whole dose curve; as a rule, active = well fitted curve in the direction sought with a large enough effect; inconclusive = small, poorly fitted or top-dose-only effect, or another doubt; inactive = no such curve, though single readings can be large; an effect the other way counts as inactive or inconclusive. Unless noted, % is set by controls: 0 for no effect and ±100 for the full control effect.

SMILES	TDP1 cell noCPT	IL-1B inflam inh	TDP1 cell CPT	HT1080 IDH1KD tx	HT1080NT lethal
COc1cccc(Cn2c(C(C)n3c(-c4cnccn4)nc4ccccc43)nc3ccccc32)c1 (stereo not drawn)	21µM*	?	?	15µM*	?
Cc1cc(C(=O)N(C)C)sc1-c1ccccc1	?	-10	-27%	7%	?
COc1ccc(N(C)S(=O)(=O)c2cccc(C(=O)Nc3nc4ccccc4[nH]3)c2)cc1	?	?	23µM*	?	-22%
O=C1CCCN1C(=O)COc1ccccc1[N+](=O)[O-]	-17%	5	-8%	7%	2%
CCOC(=O)N1C(=O)NC(=O)C1c1ccc(OC)cc1 (stereo not drawn)	-4%	-6	-2%	16%	15%
CCn1c([N+](=O)[O-])nc2c1c(=O)[nH]c(=O)n2C	1.8µM*	-99*	2.3µM*	21µM*	18µM*
COC(=O)c1ccc(N2CCN(C)CC2)c(NC(=O)COc2ccccc2Cl)c1	23µM*	-11	21µM*	-4%	0%
Cc1cc(N2CCCC2)nc2ccccc12	?	-16	?	-6%	-5%
CC1CCCC(C)N1C(=O)COC(=O)c1ccc2ccccc2n1 (stereo not drawn)	-11%	2	-17%	6%	0%
CC(C(O)c1cc(=O)c(OCc2ccccc2)co1)[N+](=O)[O-] (stereo not drawn)	?	-1	?	4%	5%
COc1ccc(N(CC(=O)NCc2cccs2)S(=O)(=O)c2cccc(C)c2)cc1	-27%	-1	?	-9%	0%
Cc1ccc(-c2ccnc(-n3ncc(C(=O)NCCN4CCOCC4)c3C3CC3)n2)o1	-24%	nt	21µM*	nt	nt
COc1ccc2[nH]c(=O)c(CN(Cc3cccs3)C(=S)Nc3cccc(C)c3)cc2c1	13µM*	-9	21µM*	-15%	-3%
CCCCSCc1nc2nc(Cl)c(Cl)nc2[nH]1	18µM*	-1	16µM*	?	?
Cc1cccc(C)c1NC(=O)c1nc(S(=O)(=O)Cc2ccccc2)ncc1Cl	2.9µM*	-101*	2.6µM*	8.2µM*	16µM*
O=C(NCc1cccc(Cl)c1)c1ccc(-n2cncn2)c2ccoc12	?	-28	16µM*	-3%	1%
Fc1cccc(-c2nc(-c3ccncc3)no2)c1	-8%	nt	19%	nt	nt
Cn1cc(CCCC(=O)NCc2cccc(Br)c2)c2ccccc21	18µM*	nt	?	nt	nt
CNC(=O)c1ccc(N(Cc2ccccc2C)S(C)(=O)=O)cc1	3%	-10	-4%	2%	-2%
O=C(c1cnc2ccc3ccccc3c2c1)c1cc(F)ccc1O	?	28	7.3µM*	8.2µM*	16µM*
COc1cccc(NC(=O)CN(C)C(=O)c2c(C)noc2C)c1	-9%	7	-21%	5%	-1%
O=C(Cn1cc(Cl)c([N+](=O)[O-])n1)NCCC1=CCCCC1	-17%	-14	6%	-1%	0%
COc1cccc2c1C(=O)/C(=C\c1ccc(N(C)C)cc1)C2	11µM*	nt	?	nt	nt
CCOc1ccc(-c2nc(CCl)cs2)cc1OC	13µM*	-25	10µM*	11%	13%
Cc1ccnc(NS(=O)(=O)c2ccc(NC(=O)C(C)(C)Oc3ccc(Cl)cc3)cc2)n1	1%	nt	-15%	nt	nt
SMILES	TDP1 cell noCPT	IL-1B inflam inh	TDP1 cell CPT	HT1080 IDH1KD tx	HT1080NT lethal
C[C@@H]1O[C@@H](O[C@@H]2C(=O)c3c(O)cc(O)cc3O[C@H]2c2ccc(O)c(O)c2)[C@H](O)[C@H](O)[C@H]1O	-5%	4	0%	11%	17%
COc1ccc(/C=C/C(=O)NC(=S)Nc2cc3oc4ccccc4c3cc2OC)cc1	?	40	9.2µM*	26%	11%
COc1cccc2sc3ccc(NCCC4CCCN4C)cc3c(=O)c12 (stereo not drawn)	?	-70*	?	-10%	-17%
Cc1cc(F)ccc1S(=O)(=O)N1CCCOC1CNC(=O)C(=O)NCCc1ccccc1 (stereo not drawn)	-12%	0	?	5%	0%
c1cc2c(cc1-c1cnc3n1CCC3)OCCO2	?	-29	18µM*	?	?
O=C(Cn1c(=O)n(CCc2ccccc2)c(=O)c2cccnc21)Nc1ccc(F)cc1	?	nt	-26%	nt	nt
O=C(OCC(=O)N1CCCc2ccccc21)c1cc(Br)ccc1O	4%	12	6%	-9%	-6%
COc1ccc(NC(=O)NCC(C)CSc2ccc(C)cc2)c(OC)c1 (stereo not drawn)	?	7	?	0%	-6%
CC1(C)CC(=O)C2=C(C1)NC(SCC(=O)Nc1ccccc1)=C(C#N)C21CCCCC1	?	?	?	-16%	?
Cc1cc(NC(=O)CSc2nc(C3CC3)nc3sc(C)c(C)c23)no1	8.2µM*	37	8.2µM*	-11%[9.24 µM]	?
Cc1cc(O)c(NC(=O)c2cc([N+](=O)[O-])ccc2Cl)cc1C	-27%	-84*	?	?	?
CCCc1nc2ccc(C(=O)OC)cn2c1Cc1ccccc1	29µM*	24	?	-23%	-14%
CC(C)[C@@H]1O[C@H](CCc2ccccc2)CC2=C1C(=O)OC(C)(C)O2	15µM*	33	15µM*	-22%	-12%
CCOC(=O)Cn1cc(Cl)cc(C(=O)Nc2ccccc2)c1=O	-12%	-5	-14%	-10%	-14%
COc1ccc(Nc2nc(N)nc(C(F)(F)F)n2)c(OC)c1	-2%	-6	-18%	1%	17%
CC(NC(=O)NC1CCCCC1)C(c1cccs1)N1CCN(c2ccccc2)CC1 (stereo not drawn)	21µM*	?	?	-10%	-27%
COc1ccccc1NC(=O)Nc1ccccc1N1CCOCC1	-3%	7	-10%	9%	8%
O=C(CSc1cn(CCNC(=O)c2cccs2)c2ccccc12)NC1CCCC1	16µM*	-7	16µM*	0%	-1%
Cn1c(-c2ccccc2)cnc1NCc1ccccc1	?	-1	?	-13%	-8%
Cc1ccc(-c2nc(C(=O)NCCCN3CCOCC3)cc3c2[nH]c2ccccc23)cc1	3.3µM*	-52*	3.3µM*	-14%	-9%
